PubChem BioAssay (Tox21)
Inconclusive results are not listed. The source made the active and inactive calls. Unless noted, calls come from the whole dose curve; as a rule, active = well fitted curve in the direction sought with a large enough effect in the repeat runs; inconclusive = weak or mixed curves; inactive = no such curve, though single readings can be large; an effect the other way counts as inactive or inconclusive.

Legend:
[1] = qHTS assay to identify small molecule antagonists of the glucocorticoid receptor (GR) signaling pathway - cell viability counter screen (AID 720693); note: nearly all actives have a fitted effect of over 55% in size
[2] = qHTS assay for identifying genotoxic compounds that show differential cytotoxicity against isogenic chicken DT40 cell lines with known DNA damage response pathways - wild type cell line (AID 743012); note: nearly all actives have a fitted effect of over 60% in size; note: potency is the fitted concentration of half-maximal effect
Summary of the method: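 Wild-type DT40 cells (300/well) exposed to compounds for 40 hours at 37 C/5% CO2. Viability read by CellTiter-Glo luminescence after 30 min at room temperature.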

[3] = qHTS assay for identifying genotoxic compounds that show differential cytotoxicity against isogenic chicken DT40 cell lines with known DNA damage response pathways - Rad54/Ku70 mutant cell line (AID 743015); note: nearly all actives have a fitted effect of over 60% in size; note: potency is the fitted concentration of half-maximal effect
[4] = qHTS assay to identify small molecule antagonists of the androgen receptor (AR) signaling pathway - cell viability counter screen (AID 743033; note: nearly all actives have a fitted effect of over 45% in size; note: potency is the fitted concentration of half-maximal effect)
[5] = qHTS assay to identify small molecule antagonists of the androgen receptor (AR) signaling pathway using the MDA cell line - cell viability counter screen (AID 743041; note: nearly all actives have a fitted effect of over 45% in size)
Summary of the method: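 MDA-kb2 AR-luc cells (MMTV-luciferase, AR/GR responsive) treated with compounds plus R1881 agonist for 16 h at 37C. CellTiter-Fluor added at 15.5 h; fluorescence read after 30 min in the same wells.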

[6] = qHTS assay to identify small molecule antagonists of the thyroid receptor (TR) signaling pathway - cell viability counter screen (AID 743064); note: nearly all actives have a fitted effect of over 50% in size; note: potency is the fitted concentration of half-maximal effect
Summary of the method: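 GH3.TRE-Luc rat pituitary cells dosed after 4 hr plating, co-stimulated with T3 at 1 nM final, incubated 23.5 h at 37 C. Viability measured in the same wells by CellTiter-Fluor fluorescence after 30 min further at 37 C.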

[7] = qHTS assay for identifying genotoxic compounds that show differential cytotoxicity against isogenic chicken DT40 cell lines with known DNA damage response pathways - Rev3 mutant cell line (AID 743014); note: nearly all actives have a fitted effect of over 55% in size; note: potency is the fitted concentration of half-maximal effect
[8] = target: Androgen receptor (Homo sapiens) (UniProt P10275); test: qHTS assay to identify small molecule agonists of the androgen receptor (AR) signaling pathway using the MDA cell line (AID 743040; note: nearly all actives have a fitted effect of over 20% in size; note: potency is the fitted concentration of half-maximal effect)
Summary of the method: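 MDA-kb2 breast carcinoma cells carrying MMTV-luciferase (responsive to AR and GR), plated 5 h then treated 16 h with compounds at 37C, 0% CO2. Read-out was ONE-Glo luminescence after 30 min at room temperature.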

[9] = target: Androgen receptor (Homo sapiens) (UniProt P10275); test: qHTS assay to identify small molecule antagonists of the androgen receptor (AR) signaling pathway using the MDA cell line (AID 743042; note: nearly all actives have a fitted effect of over 55% in size)
Summary of the method: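 MDA-kb2 breast carcinoma cells carrying MMTV-luciferase (AR/GR responsive) were co-treated with compounds and the agonist R1881 for 16 h at 37C. Inhibition read as ONE-Glo luminescence; CellTiter-Fluor fluorescence measured in parallel for cytotoxicity.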

[10] = target: Androgen receptor (Homo sapiens) (UniProt P10275); test: qHTS assay to identify small molecule antagonists of the androgen receptor (AR) signaling pathway (AID 743035; active = well fitted inhibition curve with a large enough effect in the signal ratio in the repeat runs, not every such curve was filed as active; the % refers to the signal ratio)
Summary of the method: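 HEK293 cells stably carrying UAS-beta-lactamase reporter, 2,000/well, given compounds plus R1881 agonist and incubated 16 h at 37C. LiveBLAzer B/G FRET substrate then added for 2 h at room temperature before fluorescence reading.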

Measured: Potency

Androgen receptor (Homo sapiens), sequence (P10275 whole entry, looked up): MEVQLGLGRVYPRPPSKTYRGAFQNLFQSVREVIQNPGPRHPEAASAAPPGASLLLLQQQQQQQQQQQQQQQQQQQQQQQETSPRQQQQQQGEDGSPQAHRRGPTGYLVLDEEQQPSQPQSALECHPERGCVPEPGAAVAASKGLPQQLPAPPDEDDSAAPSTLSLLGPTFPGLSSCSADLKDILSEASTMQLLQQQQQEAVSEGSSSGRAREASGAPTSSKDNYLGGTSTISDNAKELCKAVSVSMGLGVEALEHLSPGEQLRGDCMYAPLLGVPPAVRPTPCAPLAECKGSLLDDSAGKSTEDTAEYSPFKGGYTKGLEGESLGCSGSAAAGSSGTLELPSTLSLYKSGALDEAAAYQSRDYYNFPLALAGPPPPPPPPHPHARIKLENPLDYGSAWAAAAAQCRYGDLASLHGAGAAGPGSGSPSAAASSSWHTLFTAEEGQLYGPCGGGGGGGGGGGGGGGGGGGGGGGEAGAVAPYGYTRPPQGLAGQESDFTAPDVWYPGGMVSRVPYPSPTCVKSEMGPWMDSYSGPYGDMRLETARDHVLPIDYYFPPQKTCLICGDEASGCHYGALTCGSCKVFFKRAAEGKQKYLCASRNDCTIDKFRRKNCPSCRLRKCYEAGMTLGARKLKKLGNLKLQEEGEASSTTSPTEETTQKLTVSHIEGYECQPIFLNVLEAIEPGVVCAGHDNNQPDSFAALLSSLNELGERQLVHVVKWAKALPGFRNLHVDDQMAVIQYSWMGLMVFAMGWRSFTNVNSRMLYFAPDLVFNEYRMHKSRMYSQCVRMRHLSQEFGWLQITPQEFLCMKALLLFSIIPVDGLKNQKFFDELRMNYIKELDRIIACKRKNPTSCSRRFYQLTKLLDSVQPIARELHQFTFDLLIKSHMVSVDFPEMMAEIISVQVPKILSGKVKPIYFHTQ

COC1CCC=CO1 (stereo unspecified)
inactive: [1] | [2] | [3] | [4] | [5] | [6]

O=C1[C@@H]2[C@H]3CC[C@H](C3)[C@@H]2C(=O)N1CCCCN1CCN(c2ncccn2)CC1
inactive: [1] | [2] | [7] | [4] | [5]

FC(F)(F)C(F)(F)C(F)(F)C(F)(F)CCI
inactive: [1] | [2] | [3] | [4] | [5]

OCC(CO)n1cnc(-c2ccc(F)cc2)c1-c1ccnc(Oc2ccccc2)n1
inactive: [1] | [4] | [5] | [6]
active: [2] 68.5 µM | [3] 68.5 µM

CC(=O)OCC(=O)[C@@]1(OC(C)=O)[C@@H](C)C[C@H]2[C@@H]3C[C@H](F)C4=CC(=O)C=C[C@]4(C)[C@@]3(F)[C@@H](O)C[C@@]21C
inactive: [1] | [4] | [5] | [6]
active: [2] 26.6 µM | [7] 11.9 µM

C=C(C)C(=O)OCCC(F)(F)C(F)(F)C(F)(F)C(F)(F)C(F)(F)C(F)(F)F
inactive: [1] | [2] | [3] | [4] | [5]

Nc1ccc(NC(=O)c2ccc(N)cc2)cc1
not listed: [3] | [10]
inactive: all other assays above

O=C(O)/C=C/c1ccc(O)c(O)c1
active: [8] 27.5 µM
not listed: [6] | [7] | [10]
inactive: all other assays above

CC(O)Cn1cnc2c1c(=O)n(C)c(=O)n2C (stereo unspecified)
inactive: [1] | [2] | [7] | [3] | [5] | [6]

CCCCCCCC(=O)Oc1c(Br)cc(C#N)cc1Br
inactive: [1] | [2] | [7] | [5]

C[C@H](CS)C(=O)N1CCC[C@H]1C(=O)O
not listed: [6] | [7] | [10]
inactive: all other assays above

CC(C)CC(O)CC(C)C
inactive: [1] | [2] | [3] | [4]

C[C@@H]1C[C@H]2[C@@H]3CCC4=CC(=O)C=C[C@]4(C)[C@@]3(F)[C@@H](O)C[C@]2(C)[C@@]1(O)C(=O)COP(=O)(O)O
inactive: [1] | [2] | [3] | [4] | [5]

O=C(O)CCS
inactive: [1] | [2] | [3] | [4] | [5] | [6]

CCNc1nc(N)nc(Cl)n1
inactive: [1] | [2] | [3] | [4] | [5]

CCCCOC(=O)CCCCC(=O)OCCCC
inactive: [1] | [2] | [3] | [4] | [5] | [6]

CC(C)(C(=O)c1cccnc1)c1cccnc1
inactive: [1] | [2] | [3] | [4] | [5] | [6]

CC1=CC[C@@]23C[C@@H]1C(C)(C)[C@@H]2CC[C@H]3C
inactive: [1] | [2] | [7] | [4] | [5]

CC(C)C1CCC(C(=O)N[C@H](Cc2ccccc2)C(=O)O)CC1 (stereo partly specified)
inactive: [1] | [2] | [3] | [4] | [5]

O=CNNC=O
inactive: [1] | [2] | [3] | [4] | [5] | [6]

c1ccc(CCCc2ccncc2)cc1
inactive: [1] | [2] | [3] | [4] | [5]

CCN(CC)c1cccc(O)c1
not listed: [6] | [7] | [10]
inactive: all other assays above

CCCOC(=O)c1c(Cl)c(Cl)c(Cl)c(Cl)c1C(=O)OCCC
active: [2] 54.5 µM | [7] 61.1 µM | [3] 61.1 µM
inactive: [1] | [6]

C=Cc1ccc(OC(C)=O)cc1
not listed: [7]
inactive: all other assays above

C=CCOC(=O)COCCC(C)C
inactive: [1] | [2] | [3] | [4] | [5]

CCCCCCC(O)CCCCCCCCCCC(=O)OC (stereo unspecified)
active: [3] 68.6 µM
inactive: [1] | [2] | [4] | [5] | [6]

CC1CCc2nccnc21 (stereo unspecified)
active: [3] 54.5 µM
inactive: [1] | [2] | [4] | [5] | [6]

COc1cc(NCc2ccc3nc(N)nc(N)c3c2C)cc(OC)c1OC
active: [2] 0.133 µM | [3] 0.266 µM | [4] 0.674 µM | [6] 8.41 µM
inactive: [1] | [5]

CC(CO)(CO)C(=O)O
inactive: [1] | [2] | [3] | [4] | [5] | [6]

CC(C)(C)NCC(O)COc1cccc2c1C[C@H](O)[C@H](O)C2 (stereo partly specified)
inactive: [1] | [2] | [3] | [4] | [5] | [6]

COc1ccc(-c2cc(C(F)F)nn2-c2ccc(S(N)(=O)=O)cc2)cc1F
inactive: [1] | [2] | [3] | [4] | [5] | [6]

COc1cc(C(C)=O)ccc1OCCCN1CCC(c2noc3cc(F)ccc23)CC1
active: [2] 11.9 µM | [3] 16.8 µM | [6] 21.1 µM
inactive: [1] | [4] | [5]
